More than one record can exist for a structure, and the calls need not agree. Calls of active or inactive are those of the source. The calls were made as follows: active = hit-call score of the fitted dose curve at least 0.9, where 1 is the maximum; inactive = score below 0.9.

The nature of this assay: CCTE_Shafer_MEA_dev_network_spike_duration_std: CCTE's Neural Network Formation Assay for Standard Deviation of Network Spike Duration, Shafer Lab (AID 2284052).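 Also: hits are decreases in network spike duration SD versus DMSO vehicle.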 On the procedure: CCTE_Shafer_MEA_dev assay is conducted using Axion Biosystems 48 well microelectrode array (MEA) plates and Maestro recording system. Each well of the MEA plate contains a grid of 16 microelectrodes embedded in the culture surface. Electrically active cells, such as neurons, can be cultured over the electrodes, and electrical activity in these cells can be recorded extracellularly. The spontaneous firing of neurons is captured from each electrode on a microsecond timescale providing both temporally and spatially precise data. […] The CCTE_Shafer_MEA_dev assay uses primary cultures of rat cortical neurons. Recordings are made on days post-plating 5, 7, 9 and 12. As these cultures mature over time, neural networks develop functional activity and form cohesive networks in which electrical activity can be highly coordinated. CCTE_Shafer_MEA_dev_network_spike_duration_std is 1 of 19 assay components of the CCTE_Shafer_MEA_dev assay. It measures the standard deviation of the duration of network spikes (temporally-clustered groups of action potential firing across multiple electrodes) during a recording in a microelectrode array (MEA) using Axion Biosystems Maestro 768 channel amplifier with the AxIS adaptive spike detector. To collapse across multiple recordings made on days post-plating 5, 7, 9 and 12, the trapezoidal area-under-the-curve of the component is calculated.Data from the assay component CCTE_Shafer_MEA_dev_network_spike_duration_std was analyzed into 1 assay endpoint. This assay endpoint, CCTE_Shafer_MEA_dev_network_spike_duration_std, was analyzed in the negative analysis fitting direction relative to DMSO as the negative control and baseline of activity. Using a type of functional reporter, gain or loss-of-signal activity can be used to understand electrical activity.
On the day prior to culture, each well was coated thoroughly with 150 uL of 0.05% polyethyleneimine (PEI, Sigma Cat P3143) in 50 mM HEPES (Sigma Cat H7523) at a pH of 8. The plate was incubated at 37C for one hour. PEI was rinsed out with 500 uL of sterile water three times. Plates were stored at 4C until the day of culture. This culture was plated at a seeding density of 1.5 x 10^5 cells/well on a 48-well MEA plate, prepared as described above. Cells were administered via a 25 uL media/laminin ([…]; Sigma Cat L2020-1MG) drop directly onto the microelectrode array, as adding the cells with the laminin results in better attachment than pre-coating with laminin. After 2 hours, an additional 475 uL of cortical media was added and the cells returned to the incubator. Exposure starts at day 0 of plating and is continued over twelve days of network development until the experiment is terminated. Cells are fed with fresh medium on DIV 5 and 9, following the recordings on those days. The entire volume of media in the well is exchanged and any vehicle or compound treatment is renewed. Complete details are found in OP-NHEERL/ISTD/SBB/TJS/2015-03-r0 (available on request, email shafer.tim@epa.gov). Measurement of the electrical activity is non-invasive, and recordings can be made from the same plate over multiple different days of the culture. In cortical neurons, this allows for the measurement of extracellular action potentials over the period during which networks form in the MEA plate.
The AC50 is the midpoint of the concentration-response curve, whichever way the signal moves. For the compound `CCOP(=S)(OCC)Oc1nc(Cl)c(Cl)cc1Cl`, the call was inactive and the AC50 was 22700 nM (active).

For the compound `C=C(C)C(=O)[O][Sn]([CH2]CCC)([CH2]CCC)[CH2]CCC`, the AC50 is 13 nM (active).

`COP(=O)(OC)O/C(=C\Cl)c1cc(Cl)c(Cl)cc1Cl`: the compound was classed as inactive.

With `CC(=O)[O][Hg][c]1ccccc1`, the half-maximal activity concentration (AC50) is 11.2 nM (active).

As for `CCC(=O)C(CC(C)N(C)C)(c1ccccc1)c1ccccc1` (configuration not stated), the result was inactive.

For `ClC1(Cl)C2(Cl)C3(Cl)C4(Cl)C(Cl)(Cl)C5(Cl)C3(Cl)C1(Cl)C5(Cl)C24Cl` (configuration not stated), the AC50 is 1030 nM (active).

For the compound `O=C(O)C(F)(F)C(F)(F)C(F)(F)C(F)(F)C(F)(F)C(F)(F)C(F)(F)C(F)(F)C(F)(F)C(F)(F)F`, the call was inactive.

In the case of `Cn1sc(Cl)cc1=O`, the AC50 was 1840 nM (active).

With `CC(C)(C)c1cc(O)ccc1O`, the compound was classed as inactive.

Consider `O=C1C2(Cl)C3(Cl)C4(Cl)C(Cl)(Cl)C5(Cl)C3(Cl)C1(Cl)C5(Cl)C24Cl` (configuration not stated), for which the concentration at half-maximal activity (AC50) is 28 nM (active).

Regarding `O=C(O)C(F)(F)C(F)(F)C(F)(F)C(F)(F)C(F)(F)C(F)(F)F`, the compound was classed as inactive.

The values above are taken from PubChem BioAssay (EPA / NIEHS).
